Here are results for three compounds from PubChem BioAssay (EPA / NIEHS).

By AC50 is commonly meant the concentration at which the activity in the assay is half-maximal.

Activity calls are given as the source filed them. How the source made its calls: active means hit-call score of the fitted dose curve at least 0.9, where 1 is the maximum; inactive means score below 0.9.

What all share (details): mRNA level, 48 h; actives raise or lower the signal
Read-out in assay [1]: JUN Transcription Factor, JUN (gene 3725)
The assay is described as follows: LTEA_HepaRG_JUN: Life Technologies and Expression Analysis (LTEA) Assay for JUN Transcription Factor using HepaRG (AID 2283513). A digest of the protocol: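 HepaRG cells, 48 h post-plating, exposed 48 h in serum-free induction medium to 8-point half-log series (top 100 uM, 0.5% DMSO), duplicate; mRNA by qRT-PCR (TaqMan, Fluidigm), normalized to ACTB/GAPDH/POLR2A; bidirectional fit vs DMSO.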

Read-out in assay [2]: Lipase C (LIPC), LIPC (gene 3990)
In words: LTEA_HepaRG_LIPC: Life Technologies and Expression Analysis (LTEA) Assay for Lipase C (LIPC) using HepaRG (AID 2283514). A digest of the protocol: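 HepaRG cells, 48 h after plating, treated in duplicate for 48 h in serum-free induction medium over 8 half-log concentrations from 100 uM, 0.5% DMSO. LIPC mRNA by TaqMan qRT-PCR normalized to ACTB/GAPDH/POLR2A; bidirectional fit versus DMSO.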

Read-out in assay [3]: Lipoprotein lipase (LPL), LPL (gene 4023)
In words: LTEA_HepaRG_LPL: Life Technologies and Expression Analysis (LTEA) Assay for Lipoprotein lipase (LPL) using HepaRG (AID 2283515). An outline of the steps:
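Differentiated HepaRG cells, plated 48 h, then exposed 48 h in serum-free induction medium to 8 concentrations (top 100 uM, half-log steps) in 0.5% DMSO, duplicate. LPL mRNA measured by qRT-PCR, normalized to ACTB, GAPDH and POLR2A.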

Read-out in assay [4]: MicroRNA 122 (MIR122), gene 406906
The assay is described as follows: LTEA_HepaRG_MIR122: Life Technologies and Expression Analysis (LTEA) Assay for MicroRNA 122 (MIR122) using HepaRG (AID 2283516). Further: the transcript read is the microRNA miR-122. A digest of the protocol:
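Differentiated human HepaRG cells in serum-free induction medium exposed 48 h to 8 half-log concentrations from 100 uM in 0.5% DMSO, duplicate. MIR122 quantified by Fluidigm TaqMan qRT-PCR, normalised to ACTB, GAPDH, POLR2A; fold change fitted bidirectionally versus DMSO.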

Read-out in assay [5]: matrix metalloproteinase-10 (MMP10), MMP10 (gene 4319)
The assay is described as follows: LTEA_HepaRG_MMP10: Life Technologies and Expression Analysis (LTEA) Assay for matrix metalloproteinase-10 (MMP10) using HepaRG (AID 2283517). An outline of the steps:
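Differentiated HepaRG cells in serum-free induction medium exposed 48 h in duplicate to 8-point half-log series up to 100 uM in 0.5% DMSO. mRNA quantified by qRT-PCR, normalised to ACTB, GAPDH, POLR2A; bidirectional fit versus DMSO.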

Read-out in assay [6]: MYC, MYC (gene 4609)
The assay is described as follows: LTEA_HepaRG_MYC: Life Technologies and Expression Analysis (LTEA) Assay for MYC using HepaRG (AID 2283518). A digest of the protocol: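 MYC transcript changes, up or down relative to 0.5% DMSO, from TaqMan qRT-PCR normalized to three housekeeping genes. Human HepaRG cultures received chemicals for 48 h at eight half-log concentrations up to 100 uM, in duplicate.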

Read-out in assay [7]: matrix metalloproteinase-3 (MMP3), MMP3 (gene 4314)
The assay is described as follows: LTEA_HepaRG_MMP3: Life Technologies and Expression Analysis (LTEA) Assay for matrix metalloproteinase-3 (MMP3) using HepaRG (AID 2283519). A digest of the protocol: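 HepaRG cells (~100,000/well) in serum-free induction medium were dosed in duplicate for 48 h with an 8-point half-log series from 100 uM, 0.5% DMSO. MMP3 mRNA was quantified by Fluidigm TaqMan qRT-PCR, normalized to three housekeeping genes.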

Read-out in assay [8]: Paternally Expressed 10 (PEG10), PEG10 (gene 23089)
The assay is described as follows: LTEA_HepaRG_PEG10: Life Technologies and Expression Analysis (LTEA) Assay for Paternally Expressed 10 (PEG10) using HepaRG (AID 2283520). An outline of the steps:
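Differentiated HepaRG cells exposed 48 h in serum-free induction medium to eight half-log concentrations topping at 100 uM, 0.5% DMSO, in duplicate. PEG10 mRNA quantified by TaqMan qRT-PCR, normalized to ACTB, GAPDH and POLR2A; bidirectional fit versus DMSO.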

Read-out in assay [9]: Nuclear factor NF-kappa-B p105 subunit (Homo sapiens) (UniProt P19838)
The assay is described as follows: LTEA_HepaRG_NFKB1: Life Technologies and Expression Analysis (LTEA) Assay for Nuclear Factor Kappa B Subunit 1 (NFKB1) using HepaRG (AID 2283521).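 On outcome: TaqMan qRT-PCR transcript normalised to ACTB GAPDH and POLR2A housekeeping genes.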 A digest of the protocol:
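Human HepaRG cells receive eight half-log concentrations, highest 100 uM, for 48 h. NFKB1 expression is then quantified by qRT-PCR and analysed for up- or down-regulation relative to 0.5% DMSO vehicle.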

Read-out in assay [10]: Protein phosphatase 2A (PPP2R4), PTPA (gene 5524)
The assay is described as follows: LTEA_HepaRG_PPP2R4: Life Technologies and Expression Analysis (LTEA) Assay for Protein phosphatase 2A (PPP2R4) using HepaRG (AID 2283522). A digest of the protocol: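 Differentiated human HepaRG cells in serum-free induction medium were exposed 48 h to 8 concentrations (top 100 µM, half-log steps, duplicate) in 0.5% DMSO. PPP2R4 mRNA was measured by TaqMan qRT-PCR, normalised to ACTB, GAPDH and POLR2A, and fitted bidirectionally versus DMSO.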

Read-out in assay [11]: Phosphatase and tensin (PTEN), PTEN (gene 5728)
The assay is described as follows: LTEA_HepaRG_PTEN: Life Technologies and Expression Analysis (LTEA) Assay for Phosphatase and tensin (PTEN) using HepaRG (AID 2283523). A digest of the protocol: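 HepaRG cells, 48 h after plating, exposed in duplicate for 48 h in serum-free induction medium to 8 half-log concentrations up to 100 uM (0.5% DMSO). PTEN mRNA by qRT-PCR, normalized to ACTB, GAPDH, POLR2A; bidirectional fit versus DMSO.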

Read-out in assay [12]: solute carrier (SLC22A1), SLC22A1 (gene 6580)
The assay is described as follows: LTEA_HepaRG_SLC22A1: Life Technologies and Expression Analysis (LTEA) Assay for solute carrier (SLC22A1) using HepaRG (AID 2283524). An outline of the steps: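 Differentiated human HepaRG cells in serum-free induction medium, exposed 48 h in duplicate to 8-point half-log series from 100 µM top in 0.5% DMSO. SLC22A1 mRNA by TaqMan qRT-PCR normalized to ACTB, GAPDH, POLR2A; bidirectional fit versus DMSO.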

Read-out in assay [13]: Pyruvate Dehydrogenase Kinase 4 (PDK4), PDK4 (gene 5166)
In words: LTEA_HepaRG_PDK4: Life Technologies and Expression Analysis (LTEA) Assay for Pyruvate Dehydrogenase Kinase 4 (PDK4) using HepaRG (AID 2283525). An outline of the steps:
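HepaRG cells plated 48 h, then switched to serum-free induction medium and exposed in duplicate for 48 h to 8 half-log concentrations from 100 uM in 0.5% DMSO. PDK4 mRNA measured by qRT-PCR, normalized to ACTB, GAPDH and POLR2A; bidirectional fit versus DMSO.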

Read-out in assay [14]: NAD(P)H dehydrogenase [quinone] 1 (NQO1), NQO1 (gene 1728)
In words: LTEA_HepaRG_NQO1: Life Technologies and Expression Analysis (LTEA) Assay for NAD(P)H dehydrogenase [quinone] 1 (NQO1) using HepaRG (AID 2283526). A digest of the protocol: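 Differentiated human HepaRG cells in serum-free induction medium, dosed in duplicate for 48 h at 8 half-log concentrations up to 100 uM in 0.5% DMSO. NQO1 mRNA by qRT-PCR normalized to ACTB, GAPDH, POLR2A; bidirectional fit versus DMSO baseline.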

Read-out in assay [15]: Nuclear factor erythroid 2-related factor 2 (Homo sapiens) (UniProt Q16236)
In words: LTEA_HepaRG_NFE2L2: Life Technologies and Expression Analysis (LTEA) Assay for Nuclear factor erythroid 2-related factor 2 (NFE2L2) Transcription Factor using HepaRG (AID 2283527).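 On outcome: TaqMan qRT-PCR transcript level normalised to ACTB GAPDH and POLR2A housekeeping genes.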 An outline of the steps: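 Differentiated human HepaRG cells, serum-free induction medium, exposed 48 h in duplicate to eight half-log concentrations up to 100 uM in 0.5% DMSO. NFE2L2 mRNA by Fluidigm TaqMan qRT-PCR, normalised to ACTB, GAPDH, POLR2A; bidirectional change versus DMSO.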

Read-out in assay [16]: succinate dehydrogenase complex iron sulfur subunit B (SDHB), SDHB (gene 6390)
The assay is described as follows: LTEA_HepaRG_SDHB: Life Technologies and Expression Analysis (LTEA) Assay for succinate dehydrogenase complex iron sulfur subunit B (SDHB) using HepaRG (AID 2283528). An outline of the steps:
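A human HepaRG culture in serum-free induction medium received test chemicals for 48 h over an eight-point range capped at 100 uM. SDHB expression change was quantified by qRT-PCR.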

Read-out in assay [17]: Signal transducer and activator of transcription 3 (Homo sapiens) (UniProt P40763)
In words: LTEA_HepaRG_STAT3: Life Technologies and Expression Analysis (LTEA) Assay for Signal transducer and activator of transcription (STAT3) using HepaRG (AID 2283529). An outline of the steps:
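Differentiated HepaRG cells, serum-free induction medium, dosed 48 h in duplicate, 8 half-log concentrations from 100 uM in 0.5% DMSO. STAT3 mRNA by qRT-PCR, normalised to ACTB, GAPDH, POLR2A; bidirectional fit versus DMSO.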

Read-out in assay [18]: solute carrier (SLCO1B1), SLCO1B1 (gene 10599)
In words: LTEA_HepaRG_SLCO1B1: Life Technologies and Expression Analysis (LTEA) Assay for solute carrier (SLCO1B1) using HepaRG (AID 2283530). A digest of the protocol:
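SLCO1B1 transcript levels were quantified by TaqMan qRT-PCR using three housekeeping genes for normalization. This followed 48 h chemical exposure (100 uM top, half-log, 8 points, 0.5% DMSO) of HepaRG liver cells, with gain or loss fitted relative to DMSO.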

Read-out in assay [19]: sulfotransferase 2A1 (SULT2A1), SULT2A1 (gene 6822)
In words: LTEA_HepaRG_SULT2A1: Life Technologies and Expression Analysis (LTEA) Assay for sulfotransferase 2A1 (SULT2A1) using HepaRG (AID 2283531). A digest of the protocol:
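Expression change of SULT2A1, by qRT-PCR with three housekeeping-gene normalization, was scored bidirectionally versus DMSO. Cells: differentiated HepaRG, dosed in duplicate for 48 h across 8 points, highest 100 µM, half-log dilution, 0.5% DMSO.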

Read-out in assay [20]: Transforming Growth Factor (TGFA), TGFA (gene 7039)
The assay is described as follows: LTEA_HepaRG_TGFA: Life Technologies and Expression Analysis (LTEA) Assay for Transforming Growth Factor (TGFA) using HepaRG (AID 2283532). A digest of the protocol: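 Differentiated HepaRG cells exposed 48 hours in serum-free induction medium, 0.5% DMSO vehicle, 8-point half-log series from 100 uM, in duplicate. TGFA mRNA by TaqMan qRT-PCR, normalised to ACTB, GAPDH, POLR2A; bidirectional fit versus DMSO.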

Signal transducer and activator of transcription 3 (Homo sapiens), sequence (P40763 whole entry, looked up): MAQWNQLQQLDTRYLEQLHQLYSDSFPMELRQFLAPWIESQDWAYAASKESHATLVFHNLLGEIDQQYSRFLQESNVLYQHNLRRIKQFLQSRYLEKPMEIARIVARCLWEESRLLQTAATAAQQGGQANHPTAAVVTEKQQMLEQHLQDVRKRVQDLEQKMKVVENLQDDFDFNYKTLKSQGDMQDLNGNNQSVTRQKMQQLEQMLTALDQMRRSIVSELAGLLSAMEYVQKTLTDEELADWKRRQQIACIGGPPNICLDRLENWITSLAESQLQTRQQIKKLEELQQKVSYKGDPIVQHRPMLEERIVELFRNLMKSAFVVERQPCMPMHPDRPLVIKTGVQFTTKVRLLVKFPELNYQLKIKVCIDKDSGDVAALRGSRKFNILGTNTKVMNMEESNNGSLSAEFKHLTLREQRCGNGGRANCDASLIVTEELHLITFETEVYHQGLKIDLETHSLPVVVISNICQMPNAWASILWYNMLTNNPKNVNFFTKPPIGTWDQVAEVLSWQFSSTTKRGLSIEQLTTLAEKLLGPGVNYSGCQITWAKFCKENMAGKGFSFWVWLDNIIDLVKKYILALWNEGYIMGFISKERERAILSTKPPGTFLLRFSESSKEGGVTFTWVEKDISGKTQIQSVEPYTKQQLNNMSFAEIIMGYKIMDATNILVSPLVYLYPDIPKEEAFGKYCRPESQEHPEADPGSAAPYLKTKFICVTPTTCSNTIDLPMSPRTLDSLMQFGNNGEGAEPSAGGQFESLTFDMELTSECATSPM
Nuclear factor NF-kappa-B p105 subunit (Homo sapiens), sequence (P19838 whole entry, looked up): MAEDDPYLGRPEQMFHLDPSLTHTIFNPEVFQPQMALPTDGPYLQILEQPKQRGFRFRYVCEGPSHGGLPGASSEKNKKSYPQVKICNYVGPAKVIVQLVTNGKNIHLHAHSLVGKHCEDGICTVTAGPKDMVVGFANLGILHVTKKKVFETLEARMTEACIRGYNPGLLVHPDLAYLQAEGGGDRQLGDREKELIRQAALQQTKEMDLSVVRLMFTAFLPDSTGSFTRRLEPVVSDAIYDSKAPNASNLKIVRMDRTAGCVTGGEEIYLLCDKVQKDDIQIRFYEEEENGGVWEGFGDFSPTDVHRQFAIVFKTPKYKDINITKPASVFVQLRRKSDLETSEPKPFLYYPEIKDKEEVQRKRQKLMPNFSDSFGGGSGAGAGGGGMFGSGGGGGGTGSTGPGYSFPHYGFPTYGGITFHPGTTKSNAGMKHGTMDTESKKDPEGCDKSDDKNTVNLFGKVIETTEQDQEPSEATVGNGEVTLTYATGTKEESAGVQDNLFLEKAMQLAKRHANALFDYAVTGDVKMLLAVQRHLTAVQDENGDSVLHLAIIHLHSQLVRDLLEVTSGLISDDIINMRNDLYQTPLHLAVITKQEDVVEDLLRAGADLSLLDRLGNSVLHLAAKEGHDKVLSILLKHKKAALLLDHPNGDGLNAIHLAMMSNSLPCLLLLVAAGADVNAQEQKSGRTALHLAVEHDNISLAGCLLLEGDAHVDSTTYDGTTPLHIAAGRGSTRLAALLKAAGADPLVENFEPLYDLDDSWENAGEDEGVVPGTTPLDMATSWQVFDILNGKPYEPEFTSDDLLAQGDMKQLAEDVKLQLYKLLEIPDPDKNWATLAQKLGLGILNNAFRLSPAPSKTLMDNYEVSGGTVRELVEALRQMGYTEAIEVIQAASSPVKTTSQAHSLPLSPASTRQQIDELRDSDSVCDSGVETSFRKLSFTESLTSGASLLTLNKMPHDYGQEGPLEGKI
Nuclear factor erythroid 2-related factor 2 (Homo sapiens), sequence (Q16236 whole entry, looked up): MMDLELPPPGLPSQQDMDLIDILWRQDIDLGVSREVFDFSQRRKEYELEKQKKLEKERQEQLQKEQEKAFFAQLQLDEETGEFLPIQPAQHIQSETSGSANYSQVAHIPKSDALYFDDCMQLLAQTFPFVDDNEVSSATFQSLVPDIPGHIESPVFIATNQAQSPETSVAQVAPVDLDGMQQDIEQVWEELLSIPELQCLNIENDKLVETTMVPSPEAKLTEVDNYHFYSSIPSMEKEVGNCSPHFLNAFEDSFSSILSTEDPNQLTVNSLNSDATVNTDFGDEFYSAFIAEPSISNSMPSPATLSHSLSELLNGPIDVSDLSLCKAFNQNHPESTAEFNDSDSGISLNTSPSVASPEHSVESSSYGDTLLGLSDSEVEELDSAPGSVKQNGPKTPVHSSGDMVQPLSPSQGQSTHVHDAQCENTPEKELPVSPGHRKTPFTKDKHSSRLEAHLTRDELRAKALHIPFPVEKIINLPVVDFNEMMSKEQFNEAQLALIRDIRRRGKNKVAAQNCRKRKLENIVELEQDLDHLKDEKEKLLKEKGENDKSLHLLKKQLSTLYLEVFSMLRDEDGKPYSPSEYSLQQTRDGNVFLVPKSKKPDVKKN

Consider `O=C(CCCCCCCCc1cccnc1)N1CCC(C=C(c2ccccc2)c2ccccc2)CC1`, for which the half-maximal activity concentration (AC50) in [1] is 28.5 µM (active); in assay [2], 22.4 µM (active); in assay [3] it was 12.8 µM (active); in [4], 26.5 µM (active); in [5], 31.8 µM (active); in [6] it was 27.4 µM (active). Moreover, the half-maximal activity concentration (AC50) in [7] is 86.8 µM (active); in assay [8], 50 µM (active); in [9], 31.4 µM (active); in assay [10] it was 11.7 µM (active); in assay [12] it was 24.4 µM (active); in assay [13] it was 89.4 µM (active). Besides, the AC50 in assay [14] was 80 µM (active); in assay [15] it was 24.9 µM (active); in assay [18], 50 µM (active); in assay [19] it was 30.6 µM (active); in [20], 27 µM (active). The call in [11], in assay [16] and in assay [17] was inactive.

For `C1=CCCC=CCCC=CCC1`, the compound was called inactive in assay [1], in [2], in assay [3], in assay [4], in [5] and in [6]. The outcome in assay [7], in [8], in assay [9], in [10], in assay [11] and in assay [12] was inactive. Further, the result in [13], in assay [14], in assay [15], in assay [16], in assay [17] and in [18] was inactive. Further, the outcome in assay [19] and in assay [20] was inactive.

For the compound `Nc1cccc(N)c1`, the compound was classed as inactive in assay [1], in assay [2], in assay [3], in [4], in assay [5] and in assay [6]. Further, the compound was called inactive in assay [7], in assay [8], in assay [9], in [10], in assay [11] and in assay [12]. The compound was classed as inactive in assay [13], in [14], in assay [15], in [16], in [17] and in assay [18]. Further, the call in assay [20] was inactive.
